The values below come from PubChem BioAssay (NCI).

Holding throughout (test): NCI-60 one-dose screen, 48 h (100 = growth as untreated, 0 = no growth, -100 = all killed)
In one assay the test system is HOP-92 NSCLC. The settings on record: 10 µM unless noted.
A further assay deals with COLO 205 colon. The settings on record: 10 µM.
Another assay concerns MALME-3M melanoma. The settings on record: 10 µM unless noted.
The next assay has as its system HCT-15 colon. The settings on record: 10 µM.
The next assay concerns SNB-19 CNS. The settings on record: 10 µM unless noted.
The next assay deals with SK-MEL-5 melanoma. The settings on record: 10 µM unless noted.
In another assay the test system is SN12C renal. The settings on record: 10 µM unless noted.
In another assay the test system is TK-10 renal. The settings on record: 10 µM unless noted.
Another assay concerns MOLT-4 leukemia. The settings on record: 10 µM.
The subject of another assay is SR leukemia. The settings on record: 10 µM.
A further assay relates to RPMI-8226 leukemia. The settings on record: 10 µM unless noted.
A further assay has as its system OVCAR-8 ovarian. The settings on record: 10 µM unless noted.
The next assay deals with IGROV1 ovarian. The settings on record: 10 µM.
The next assay deals with HCC-2998 colon. The settings on record: 10 µM unless noted.
The test system of a further assay is NCI-H522 lung. The settings on record: 10 µM unless noted.
The test system of the next assay is EKVX NSCLC. The settings on record: 10 µM unless noted.
The next assay relates to CCRF-CEM leukemia. The settings on record: 10 µM unless noted.
The next assay concerns MDA-MB-435 melanoma. The settings on record: 10 µM unless noted.
A further assay has as its system LOX IMVI melanoma. The settings on record: 10 µM unless noted.

The panel holds about 83,000 compounds, 20% with a hit somewhere; the sample as a whole holds those more often.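 Interpretation: 100, growth as untreated; towards 0, rising growth inhibition; 0, no net growth; 0 to -100, cell death. Compounds scoring below 10 were considered active.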 Unmarked numbers belong to inactive results. Active and inactive are the calls of the source.

Regarding `O=C(CCl)NCNC(=O)CCl`, the growth with HOP-92 NSCLC was 99.5%; in the assay on COLO 205 colon, 109%; with MALME-3M melanoma, 114%; in the assay on HCT-15 colon, 91.4%; with SNB-19 CNS, 108%; with SK-MEL-5 melanoma it was 92.7%. Besides, the growth with SN12C renal is 97.7%; with TK-10 renal it was 105%; with MOLT-4 leukemia, 90.4%; in the assay on SR leukemia, 80.2%; in the assay on RPMI-8226 leukemia, 83%; with OVCAR-8 ovarian, 92.4%. The growth is 74.4% with IGROV1 ovarian and 111% in the assay with HCC-2998 colon.

As for `COc1cc[c]([Hg][Cl])cc1`, the growth in the assay on HOP-92 NSCLC is 90.1%; with NCI-H522 lung it was -73.8% (active); in the assay with MALME-3M melanoma it was 47.3%; with HCT-15 colon, -42.8% (active); with SNB-19 CNS it was 28.6%; in the assay with SK-MEL-5 melanoma it was 30.5%. The growth is 76.3% with EKVX NSCLC; -6.35% (active) with SN12C renal; 114% in the assay with TK-10 renal; -20.8% (active) with CCRF-CEM leukemia; -7.01% (active) in the assay with MOLT-4 leukemia; -10.3% (active) in the assay on SR leukemia. Further, the growth with RPMI-8226 leukemia was 41.5%; in the assay with OVCAR-8 ovarian, 69.8%; in the assay with IGROV1 ovarian, 15.1%; in the assay on MDA-MB-435 melanoma, 34.3%; in the assay with HCC-2998 colon, 88.7%.

`Nc1ncnc2c1c(C(=O)NO)cn2C1OC(CO)C(O)C1O` (stereo not given): the growth with HOP-92 NSCLC is -37% (active); in the assay on NCI-H522 lung, -51.1% (active); in the assay with COLO 205 colon, -36.1% (active); with MALME-3M melanoma it was -41.1% (active); with HCT-15 colon, -9.1% (active); in the assay with SNB-19 CNS it was 11.9%. Also, the growth in the assay on LOX IMVI melanoma was -5.18% (active); in the assay on EKVX NSCLC it was 6.87% (active); with SN12C renal it was -31.9% (active); in the assay with TK-10 renal, 6.25% (active); with CCRF-CEM leukemia it was -17.6% (active); with MOLT-4 leukemia, -32.9% (active). Further, the growth is -7.79% (active) in the assay with SR leukemia; -21.7% (active) in the assay with RPMI-8226 leukemia; -20.2% (active) in the assay on OVCAR-8 ovarian; -71.1% (active) with IGROV1 ovarian; -72% (active) in the assay with MDA-MB-435 melanoma; -38.7% (active) with HCC-2998 colon.

In the case of `CCOC(=O)/C=C(\C)Nc1ccc(N/C(C)=C/C(=O)OCC)c2c1Oc1ccccc1O2`, the growth is 79% in the assay on HOP-92 NSCLC; 121% with COLO 205 colon; 107% with MALME-3M melanoma; 100% in the assay with HCT-15 colon; 115% in the assay with SNB-19 CNS; 79.9% in the assay with SK-MEL-5 melanoma. For the same compound, the growth in the assay with LOX IMVI melanoma is 94.4%; in the assay on EKVX NSCLC, 89%; in the assay on SN12C renal, 96.8%; in the assay on TK-10 renal, 124%; with CCRF-CEM leukemia it was 43.2%; in the assay on MOLT-4 leukemia it was 75.5%. Besides, the growth in the assay with SR leukemia was 78.3%; in the assay on RPMI-8226 leukemia, 83.2%; in the assay with OVCAR-8 ovarian, 96.7%; with MDA-MB-435 melanoma, 101%; in the assay on HCC-2998 colon, 120%.

On to `c1ccc(CCN2CCCCC2Cc2ccccc2)cc1` (stereo not given), for which the growth in the assay with HOP-92 NSCLC is 100%; in the assay with NCI-H522 lung, 83.5%; in the assay on MALME-3M melanoma, 97.7%; in the assay on HCT-15 colon, 104%; in the assay with SNB-19 CNS, 111%; in the assay on SK-MEL-5 melanoma, 94.8%. The growth was 90.9% in the assay on LOX IMVI melanoma; 93.4% with EKVX NSCLC; 99.2% in the assay with SN12C renal; 96.6% with TK-10 renal; 92.7% in the assay with MOLT-4 leukemia; 88.5% with SR leukemia. Besides, the growth is 107% with RPMI-8226 leukemia; 106% with OVCAR-8 ovarian; 92.5% in the assay with IGROV1 ovarian; 118% with MDA-MB-435 melanoma; 83.6% with HCC-2998 colon.

Turning to `COC(=O)C(=[N+]=[N-])C(=O)OC`, the growth in the assay with HOP-92 NSCLC was 82.9%; in the assay with NCI-H522 lung it was 94%; with MALME-3M melanoma, 110%; in the assay on HCT-15 colon it was 105%; in the assay on SNB-19 CNS it was 103%; in the assay with LOX IMVI melanoma it was 103%. The growth with SN12C renal is 98%; with TK-10 renal it was 92.5%; in the assay on CCRF-CEM leukemia it was 61.4%; with MOLT-4 leukemia, 105%; in the assay with SR leukemia, 100%; in the assay with RPMI-8226 leukemia, 96.4%. In addition, the figures for the growth in the assay on IGROV1 ovarian, in the assay on MDA-MB-435 melanoma and in the assay on HCC-2998 colon were 110%, 100% and 108%, respectively.

`COP(=S)(OC)Oc1ccc(SC)c(C)c1`: the growth is 72.6% in the assay on HOP-92 NSCLC; 94.8% with NCI-H522 lung; 101% in the assay with COLO 205 colon; 105% in the assay with MALME-3M melanoma; 105% in the assay on HCT-15 colon; 109% in the assay on SNB-19 CNS. For the same compound, the growth is 98.9% with SK-MEL-5 melanoma; 93.3% with LOX IMVI melanoma; 106% in the assay on EKVX NSCLC; 100% in the assay with SN12C renal; 113% with CCRF-CEM leukemia; 99.7% in the assay on IGROV1 ovarian. Besides, the growth was 100% with MDA-MB-435 melanoma and 104% in the assay with HCC-2998 colon.

As to `Nc1cccc2c1Oc1ccccc1O2`, the growth in the assay with HOP-92 NSCLC was 80.3%; in the assay on COLO 205 colon, 134%; in the assay with MALME-3M melanoma, 97.3%; in the assay on HCT-15 colon it was 102%; in the assay on SNB-19 CNS, 114%; in the assay on SK-MEL-5 melanoma, 86%. Moreover, the growth is 93.1% in the assay on LOX IMVI melanoma; 99.7% with EKVX NSCLC; 106% with SN12C renal; 103% in the assay on MOLT-4 leukemia; 102% with SR leukemia; 95.9% in the assay with RPMI-8226 leukemia. Further, the figures for the growth with IGROV1 ovarian and in the assay with HCC-2998 colon were 2.63% (active) and 109%, respectively.

Turning to `O=C(c1cccs1)C1NO[N+]([O-])=C1c1cccs1` (stereo not given), the growth in the assay on HOP-92 NSCLC is -35.9% (active); in the assay on NCI-H522 lung it was -92.1% (active); with COLO 205 colon, 6.64% (active); with MALME-3M melanoma, -55.3% (active); in the assay with HCT-15 colon, 64.9%; in the assay on SNB-19 CNS, 103%. For the same compound, the growth in the assay with SK-MEL-5 melanoma is 112%; with LOX IMVI melanoma, -100% (active); with EKVX NSCLC, 102%; in the assay on SN12C renal, 73.4%; in the assay on TK-10 renal, -46.8% (active); in the assay on CCRF-CEM leukemia, -40.3% (active). Further, the growth in the assay with MOLT-4 leukemia is 38.5%; in the assay on SR leukemia, 22.4%; in the assay on RPMI-8226 leukemia, 14.1%; in the assay with OVCAR-8 ovarian, 24.5%; with IGROV1 ovarian, 7.37% (active); with MDA-MB-435 melanoma it was 72.9%. Also, the growth with HCC-2998 colon is 96.5%.
